# Assay outcomes: PubChem, National Center for Advancing Translational Sciences (NCATS)
# VACV Venus inh: inhibitors of vaccinia virus (Venus reporter); Vaccinia virus Venus reporter expression, fluorescence; Potency, µM (top dose mostly 36.5 µM), inactives show top-dose activity change, negative = inhibition, usual class: inhibitors; 330,000 tested, 0.46% active; calls by dose curve; tested in A549 cells; further: potency means the concentration at half of the fitted maximal effect; nearly all actives have a fitted effect of over 30% in size
# VACV mCherry inh: inhibitors of vaccinia virus infection (mCherry reporter signal); 310,000 tested, 0.63% active; Vaccinia virus mCherry reporter infection, fluorescence; Potency, µM (doses to about 36.5 µM), for the others: at the top dose activity change, negative = inhibition, hits mostly inhibitors; calls by dose curve; tested in A549 cells; further: potency means the concentration at half of the fitted maximal effect; nearly all actives have a fitted effect of over 35% in size
# Marburg entry inh: inhibitors of Marburg virus binding or cell entry; 300,000 tested, 1.8% active; Marburg virus pseudotyped entry inhibition, cell reporter; Potency, µM (doses to about 37.8 µM), for the others: at the highest dose activity change, negative = inhibition, usual class: inhibitors; calls by dose curve; tested in HEK293 cells; further: potency means the concentration at half of the fitted maximal effect
# FMDV antiviral: antivirals against foot and mouth disease virus. FMDV antiviral cell-based qHTS. 410,000 tested, 1.2% active. Potency, µM (doses to about 57.9 µM), without a hit: top-dose activity change, negative = inhibition, hits mostly inhibitors. AID 1159524; calls by dose curve; tested in HEK293T cells; further: read-out not given here; potency means the concentration at half of the fitted maximal effect; nearly all actives have a fitted effect of over 45% in size
# HCMV antiviral: inhibitors of human cytomegalovirus; 410,000 tested, 4.5% active; activity change, negative = inhibition, % at 57.5 µM; HFF cells, HCMV-luciferase reporter, 72 h; active compounds read low; in the data active means activity change below about -60%; inconclusive means no clear call, values can overlap the other calls; inactive means above about -39%
#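 Inhibition of viral replication was scored as loss of reporter luminescence in HFFs infected with HCMV-luciferase (MOI 1 PFU/cell) for 72 h; compounds tested at 2 doses, normalized to buffer and Salinomycin controls.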
# Lassa entry inh: Lassa virus entry inhibition; AID 540256; Potency, µM (top dose mostly 37.9 µM), for the others: at the top dose activity change, negative = inhibition, hits mostly inhibitors; 300,000 tested, 1.2% active; Lassa virus pseudotype entry inhibition, cell reporter; calls by dose curve; tested in HEK293 cells; further: potency means the concentration at half of the fitted maximal effect; nearly all actives have a fitted effect of over 50% in size
# * marks the source's active call; other numbers are inactive results; i = inactive; ? = inconclusive; · = not tested or not shown; + = active, no number; ! = not active in a repeat; [ ] = dose if it differs, or a comment. Only some compounds are listed: those with a hit (about 6.5% of all), similar ones and a draw of the others. On the % scale 0 is the no-effect control and ±100 the full control effect.
SMILES,VACV Venus inh,VACV mCherry inh,Marburg entry inh,FMDV antiviral,HCMV antiviral,Lassa entry inh
Cc1cc(F)ccc1NC(=O)Cn1nc(N2CCN(c3ccccc3)CC2)ccc1=O,-8%,-1%,·,-19%,-26,-6%[46.1 µM]
CC(=O)Nc1ccc(NS(=O)(=O)c2ccc3[nH]c4c(c3c2)CCCCC4)cc1,7.9µM*,?,·,24%,5,4%[46.1 µM]
CCn1cc(C(=O)NCc2ccc3c(c2)OCO3)c(=O)c2cc(F)c(N3CCN(C(=O)c4ccco4)CC3)cc21,13µM*,11µM*,?,14µM*,-73*,?
CCOC(=O)C1=C(O)/C(=C/c2cn(CC(=O)N3CCCC3)c3ccccc23)SC1=Nc1ccccc1,19%,-12%,?,8.9µM*,·,-10%
CCO[C@H](c1cc(OC)cc([N+](=O)[O-])c1OC)[C@H](C)C=CCC(=O)OC,·,·,1%[14.2 µM],·,·,·
COc1ccc(Oc2ncc3nc(C)c(=O)n(Cc4ccc(F)cc4)c3n2)cc1,·,·,·,-23%,·,·
CC(=NNc1cc(C)c2ccccc2n1)c1ccccn1,·,·,·,·,-98*,·
c1ccc2cnccc2c1,-5%,-10%,·,·,·,·
COc1ccc(NC(=O)COC(=O)c2cccn2C)cc1S(=O)(=O)N1CCCCC1,-13%,i,?,-18%,-69*,9%[46.1 µM]
CCCN1C(=O)C(=O)c2cc(C)ccc21,-3%,i,·,19%,-39,·
COc1cc2c(cc1OC)C(C)N(C(=O)c1cc(Cl)nc(Cl)c1)CC2 (stereo unspecified),·,·,·,-29%,42,·
CSc1cccc(NC(=O)C2CCN(S(=O)(=O)c3ccc4[nH]c5c(c4c3)CCCCC5)CC2)c1,-19%,-19%,·,-13%,0,?
COCCC1CCCCN1C(=O)c1cc(COc2ccc(-n3cncn3)cc2)on1 (stereo unspecified),-21%,-20%,?,?,-74*,?
COc1ccc(NC(=O)N(C)[C@H]2C[C@H]3c4[nH]c5c(-c6ccccc6)cccc5c4CCN3C(=O)[C@H]2[C@H](C)O)cc1,·,·,·,·,27,·
CCCNC(=O)c1nnc2n1CCN(C(=O)c1ccc3sccc3c1)C2,·,·,·,·,-8,·
Nc1cccc2c1C(=O)N(CCOc1ccccc1F)C2=O,-10%,i,?,-44%,83,2.8µM*
O=C1C=C(NC2=CC3OC(c4ccccc4)OCC3OC2=O)CCC1 (stereo unspecified),?,?,?,18µM*,26,10µM*
O=[N+]([O-])c1ccc(N2CCCCCC2)c([N+](=O)[O-])c1,·,·,-24%,-16%,40,-20%
Cc1ccc(-n2ncc3c(SCc4ccccn4)ncnc32)c(C)c1,5%,5µM*,?,?,-101*,0.56µM*
CN(Cc1cccc(-c2ccncc2)c1)C(=O)Oc1ccc([N+](=O)[O-])cc1,-16%,15%,·,22µM*,·,·
CC1CCc2onc(C(=O)N3CCN(c4cccc(Cl)c4)CC3)c2C1 (stereo unspecified),-11%,i,·,-29%,-60*,?
O=C(/C=C/c1cn(CC(O)CN2CCCCCC2)c2ccccc12)c1ccc(Br)cc1 (stereo unspecified),-3%,i,?,-22%,-24,?
Cc1cccc(NC(=O)c2ccc(Cn3nc(N4CCN(c5ccccc5)CC4)ccc3=O)o2)c1C,-19%,-24%,·,-24%,-72*,-15%[46.1 µM]
Cc1nn2c(=O)cc(COC(=O)c3cccc(NC(=O)COc4ccc(C)c(C)c4)c3)nc2s1,-7%,-13%,·,15%,-62*,10%[46.1 µM]
CC1(C)CC(=O)C2=C(C1)OC1=C(C(=O)CC(C)(C)C1)C2c1ccc(O)cc1O,·,·,?,6.3µM*,-102*,-87%
SMILES,VACV Venus inh,VACV mCherry inh,Marburg entry inh,FMDV antiviral,HCMV antiviral,Lassa entry inh
O=C(NCc1nc2ccccc2[nH]1)C1=C[C@@H](c2csc3ccccc23)C[C@@H](OCc2ccc(CO)cc2)O1,?,i,·,-13%,-19,·
Cc1ccc2occ(/C=N/NC(=O)c3ccc(Cl)cc3)c(=O)c2c1,-3%,-16%,11%,-17%,-65*,0%
CC1(C)OC(=O)C2(Cc3cc([N+](=O)[O-])ccc3N3CCCCCC32)C(=O)O1 (stereo unspecified),-18%,-22%,·,·,·,·
COc1ccccc1C(=O)Nc1ccc(C(=O)OCc2cc(=O)n3nc(C4CC4)sc3n2)cc1,-16%,-16%,·,-21%,-19,8%[46.1 µM]
COC(=O)C1=C(CN2CCc3ccccc32)NC(=O)NC1c1cc(C)ccc1C (stereo unspecified),-20%,·,-28%,-3%,47,?
CCOC(=O)c1ccc(NC(=O)COc2ccc(CNCCO)cc2OCC)cc1,-9%,-14%,10µM*,-8%,0,·
CCC(=O)OCC(=O)Nc1ccc2c(c1)OCO2,0%,10%,-10%[14.2 µM],16%,-32,-17%
O=C(c1ccccc1-n1cccn1)N1CCOc2ccc(CN3CCOCC3)cc2C1,14%,-1%,·,-4%,·,·
Cc1ccc(Nc2c3c(nc4ccccc24)CCC3)cc1F,?,10µM*,?,?,?,-32%[46.1 µM]
COc1ccccc1CNc1ncnc2c1c(-c1ccccc1)cn2-c1cccc(C)c1,-20%,-15%,·,?,-60*,-14%[46.1 µM]
C=CCN=C1NN=C(c2cc(C)n(CC=C)c2C)CS1,-1%,-1%,?,18µM*,-88*,?
Cc1ccc(NC(=O)Cn2nc(C(=O)O)c3ccccc3c2=O)cc1S(=O)(=O)N1CCCCC1,-10%,-21%,-27%,40µM*,2,3%
CCOc1cc(CNCCO)cc(Br)c1OCc1ccc(Cl)cc1Cl,13µM*,·,?,?,2,-24%
CCn1c(=O)c2cc(C(=O)NCCCN3CCN(C)CC3)sc2c2ccccc21,-15%,-15%,-12%[46.1 µM],6%,?,-1%[46.1 µM]
CCOC(=O)C1(Cc2cccc(OC)c2)CCN(Cc2ccon2)CC1,·,·,·,-22%,15,·
C[C@@H](CC(=O)O)[C@@H](N)C(=O)O,-7%,i,·,-10%,·,·
CCCSc1ccc(C(=O)Nc2ccc(F)cc2F)cn1,-26%,i,?,18%,-62*,-5%[46.1 µM]
C[C@]12C[C@H](O)CC(CO)(CO)C1[C@H](O)C[C@@]13CC4[C@@H](CC12)[C@@]4(C)C3 (stereo partly specified),·,·,·,-18%,·,·
COc1cccc(Cn2c(CNC(=O)Cc3cccc(C)c3)nc3cccnc32)c1,-9%,-9%,·,1%,?,-18%[46.1 µM]
COc1cc(N)c(Cl)cc1C(=O)OCCCN1CCCCC1,·,·,·,-16%,·,·
Cc1ccc(C(=O)CSc2nc3cc(S(=O)(=O)N4CCOCC4)ccc3o2)cc1,-12%,-16%,-17%,-15%,-18,-19%
COc1ccc(-c2cc3nc(CCl)[nH]c(=O)c3s2)cc1,-8%,-11%,?,14µM*,69,?
CCC/C(=N\NC(=O)CCC(=O)NCc1ccccc1)c1ccccc1,-17%,-23%,?,-12%,0,4µM*
O=C([O-])c1ccccc1-[n+]1c(-c2ccccc2)cc(-c2ccccc2)cc1-c1ccccc1,-11%,i,·,?,?,·
COc1cccc(C2=NCCc3cc4c(cc32)OCO4)c1OC,-9%,-17%,?,-14%,-4,8%
